# Test results taken from paper PMC11062922 (Nature Chemical Biology, 2023).
# Where two headings read alike, the source gives them in different places.
# Test system: IKBKE
# Details: read-out: apparent Kd, n = 1
substance,measurement,setting,value
Lestaurtinib,potency estimated from few doses,"compound concentrations:100 nM and 1000 nM (sheet 'Lestaurtinib' of Supplementary Table 1),run:Lestaurtinib_02364_R1,Plate:MR002",769 nM
same,potency estimated from few doses,"compound concentrations:100 nM and 1000 nM (sheet 'Lestaurtinib' of Supplementary Table 1),run:Lestaurtinib_02364_R2,Plate:MR002",896 nM
same,potency estimated from few doses,"compound concentrations:100 nM and 1000 nM (sheet 'Lestaurtinib' of Supplementary Table 1),run:Lestaurtinib_02364_R3,Plate:MR002",647 nM
same,potency estimated from few doses,"compound concentrations:100 nM and 1000 nM (sheet 'Lestaurtinib' of Supplementary Table 1),run:Lestaurtinib_02367_R1,Plate:MR003",711 nM
same,potency estimated from few doses,"compound concentrations:100 nM and 1000 nM (sheet 'Lestaurtinib' of Supplementary Table 1),run:Lestaurtinib_02367_R2,Plate:MR003",972 nM
same,potency estimated from few doses,"compound concentrations:100 nM and 1000 nM (sheet 'Lestaurtinib' of Supplementary Table 1),run:Lestaurtinib_02381_R1,Plate:MR004",695 nM
same,potency estimated from few doses,"compound concentrations:100 nM and 1000 nM (sheet 'Lestaurtinib' of Supplementary Table 1),run:Lestaurtinib_02381_R2,Plate:MR004",551 nM
same,potency estimated from few doses,"compound concentrations:100 nM and 1000 nM (sheet 'Lestaurtinib' of Supplementary Table 1),run:Lestaurtinib_02381_R3,Plate:MR004",713 nM
same,potency estimated from few doses,"compound concentrations:100 nM and 1000 nM (sheet 'Lestaurtinib' of Supplementary Table 1),run:Lestaurtinib_02407_R3,Plate:MR005",883 nM
same,potency estimated from few doses,"compound concentrations:100 nM and 1000 nM (sheet 'Lestaurtinib' of Supplementary Table 1),run:Lestaurtinib_02422_R3,Plate:MR006",976 nM
same,potency estimated from few doses,"compound concentrations:100 nM and 1000 nM (sheet 'Lestaurtinib' of Supplementary Table 1),run:Lestaurtinib_02437_R1,Plate:MR007",554 nM
same,potency estimated from few doses,"compound concentrations:100 nM and 1000 nM (sheet 'Lestaurtinib' of Supplementary Table 1),run:Lestaurtinib_02437_R2,Plate:MR007",807 nM
same,potency estimated from few doses,"compound concentrations:100 nM and 1000 nM (sheet 'Lestaurtinib' of Supplementary Table 1),run:Lestaurtinib_02437_R3,Plate:MR007",71.2 nM
same,potency estimated from few doses,"compound concentrations:100 nM and 1000 nM (sheet 'Lestaurtinib' of Supplementary Table 1),run:Lestaurtinib_02438_R1,Plate:MR008",861 nM
same,potency estimated from few doses,"compound concentrations:100 nM and 1000 nM (sheet 'Lestaurtinib' of Supplementary Table 1),run:Lestaurtinib_02438_R2,Plate:MR008",834 nM
same,potency estimated from few doses,"compound concentrations:100 nM and 1000 nM (sheet 'Lestaurtinib' of Supplementary Table 1),run:Lestaurtinib_02443_R1,Plate:MR009",745 nM
same,potency estimated from few doses,"compound concentrations:100 nM and 1000 nM (sheet 'Lestaurtinib' of Supplementary Table 1),run:Lestaurtinib_02443_R2,Plate:MR009",713 nM
same,potency estimated from few doses,"compound concentrations:100 nM and 1000 nM (sheet 'Lestaurtinib' of Supplementary Table 1),run:Lestaurtinib_02482_R1,Plate:MR011",1130 nM
same,potency estimated from few doses,"compound concentrations:100 nM and 1000 nM (sheet 'Lestaurtinib' of Supplementary Table 1),run:Lestaurtinib_02482_R3,Plate:MR011",627 nM
same,potency estimated from few doses,"compound concentrations:100 nM and 1000 nM (sheet 'Lestaurtinib' of Supplementary Table 1),run:Lestaurtinib_02487_R2,Plate:MR012",1150 nM
same,potency estimated from few doses,"compound concentrations:100 nM and 1000 nM (sheet 'Lestaurtinib' of Supplementary Table 1),run:Lestaurtinib_02487_R3,Plate:MR012",756 nM
same,potency estimated from few doses,"compound concentrations:100 nM and 1000 nM (sheet 'Lestaurtinib' of Supplementary Table 1),run:Lestaurtinib_02496_R1,Plate:MR013",710 nM
same,potency estimated from few doses,"compound concentrations:100 nM and 1000 nM (sheet 'Lestaurtinib' of Supplementary Table 1),run:Lestaurtinib_02496_R2,Plate:MR013",695 nM
same,potency estimated from few doses,"compound concentrations:100 nM and 1000 nM (sheet 'Lestaurtinib' of Supplementary Table 1),run:Lestaurtinib_02566_R1,Plate:MR014",877 nM
same,potency estimated from few doses,"compound concentrations:100 nM and 1000 nM (sheet 'Lestaurtinib' of Supplementary Table 1),run:Lestaurtinib_02572_R1,Plate:MR015",756 nM
same,potency estimated from few doses,"compound concentrations:100 nM and 1000 nM (sheet 'Lestaurtinib' of Supplementary Table 1),run:Lestaurtinib_02572_R2,Plate:MR015",857 nM
same,potency estimated from few doses,"compound concentrations:100 nM and 1000 nM (sheet 'Lestaurtinib' of Supplementary Table 1),run:Lestaurtinib_02572_R3,Plate:MR015",855 nM
same,potency estimated from few doses,"compound concentrations:100 nM and 1000 nM (sheet 'Lestaurtinib' of Supplementary Table 1),run:Lestaurtinib_02577_R1,Plate:MR016",799 nM
same,potency estimated from few doses,"compound concentrations:100 nM and 1000 nM (sheet 'Lestaurtinib' of Supplementary Table 1),run:Lestaurtinib_02577_R2,Plate:MR016",785 nM
same,potency estimated from few doses,"compound concentrations:100 nM and 1000 nM (sheet 'Lestaurtinib' of Supplementary Table 1),run:Lestaurtinib_02577_R3,Plate:MR016",713 nM
same,potency estimated from few doses,"compound concentrations:100 nM and 1000 nM (sheet 'Lestaurtinib' of Supplementary Table 1),run:Lestaurtinib_02584_R2,Plate:MR017",744 nM
same,potency estimated from few doses,"compound concentrations:100 nM and 1000 nM (sheet 'Lestaurtinib' of Supplementary Table 1),run:Lestaurtinib_02584_R3,Plate:MR017",935 nM
same,potency estimated from few doses,"compound concentrations:100 nM and 1000 nM (sheet 'Lestaurtinib' of Supplementary Table 1),run:Lestaurtinib_02601_R3,Plate:MR018",796 nM
same,potency estimated from few doses,"compound concentrations:100 nM and 1000 nM (sheet 'Lestaurtinib' of Supplementary Table 1),run:Lestaurtinib_02606_R1,Plate:MR019",995 nM
same,potency estimated from few doses,"compound concentrations:100 nM and 1000 nM (sheet 'Lestaurtinib' of Supplementary Table 1),run:Lestaurtinib_02624_R2,Plate:MR020",729 nM
same,potency estimated from few doses,"compound concentrations:100 nM and 1000 nM (sheet 'Lestaurtinib' of Supplementary Table 1),run:Lestaurtinib_02624_R3,Plate:MR020",787 nM
same,potency estimated from few doses,"compound concentrations:100 nM and 1000 nM (sheet 'Lestaurtinib' of Supplementary Table 1),run:Lestaurtinib_02724_R1,Plate:MR021",731 nM
same,potency estimated from few doses,"compound concentrations:100 nM and 1000 nM (sheet 'Lestaurtinib' of Supplementary Table 1),run:Lestaurtinib_02724_R2,Plate:MR021",809 nM
same,potency estimated from few doses,"compound concentrations:100 nM and 1000 nM (sheet 'Lestaurtinib' of Supplementary Table 1),run:Lestaurtinib_02724_R3,Plate:MR021",582 nM
same,potency estimated from few doses,"compound concentrations:100 nM and 1000 nM (sheet 'Lestaurtinib' of Supplementary Table 1),run:Lestaurtinib_02741_R1,Plate:MR023",782 nM
same,potency estimated from few doses,"compound concentrations:100 nM and 1000 nM (sheet 'Lestaurtinib' of Supplementary Table 1),run:Lestaurtinib_02741_R2,Plate:MR023",810 nM
same,potency estimated from few doses,"compound concentrations:100 nM and 1000 nM (sheet 'Lestaurtinib' of Supplementary Table 1),run:Lestaurtinib_02741_R3,Plate:MR023",965 nM
